Results filed as inconclusive are left out. Activity calls are given as the source filed them. Calls come from the whole dose curve; as a rule, active = well fitted inhibition curve with a large enough effect; inconclusive = small, poorly fitted or top-dose-only effect; inactive = flat fitted curve, though single readings scatter.
Target: Ferritin light chain (Equus caballus) (UniProt P02791)
Test: Confirmation Assay for Identification of Novel General Anesthetics; note: nearly all actives have a fitted effect of over 40% in size
Conditions: apoferritin 1-aminoanthracene fluorescence displacement
In short: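 Competitive displacement of profluorescent 1-aminoanthracene from 10 uM horse-spleen apoferritin in 50% saturated 1-AMA/PBS; 10 min RT, fluorescence Ex 380/Em 535. Normalized to free 1-AMA and complex; four-parameter Hill fit.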
Potency is the fitted concentration of half-maximal effect.

Chain of Ferritin light chain (Equus caballus) (P02791 2-175 limits assumed): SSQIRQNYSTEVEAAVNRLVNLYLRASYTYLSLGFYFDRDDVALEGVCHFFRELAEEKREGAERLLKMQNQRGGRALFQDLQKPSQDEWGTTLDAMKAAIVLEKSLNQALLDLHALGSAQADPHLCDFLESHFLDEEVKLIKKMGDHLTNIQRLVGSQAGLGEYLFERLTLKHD

Potency, active:
O=C(NC1CCCCC1)N1CCCCCCC1 14.1 µM, Nc1ccc(C23CC4CC(CC(C4)C2)C3)cc1 7.08 µM, NS(=O)(=O)c1cccnc1Nc1cccc(C(F)(F)F)c1 10 µM, CN(C)CC(=O)Nc1ccc(Oc2ccc(Cl)cc2)cc1 28.2 µM, COc1ccccc1OCC(=O)N1CCCCCCC1 12.6 µM, CC(C)CCSc1nc2ccccc2[nH]1 15.8 µM, Fc1ccc(CNc2ccc(CNc3ncn[nH]3)cc2)cc1 17.8 µM, Oc1ccc(C(=S)N2CCCCCC2)cc1 14.1 µM, COc1ccc(-c2ccc(=O)n(CC(=O)NCc3ccco3)n2)cc1 14.1 µM, O=C(NCc1ccccc1)Nc1cccn(Cc2ccccc2)c1=O 8.91 µM, ClC1(Cl)CC1CSc1nc2ccccc2[nH]1 (centres undefined) 15.8 µM, CC1CCCN(C(=O)Nc2ccc(Br)cc2Cl)C1 (centres undefined) 28.2 µM, Cc1ccc(-c2ccc(=O)n(CC(=O)NCCc3ccccc3)n2)cc1 6.31 µM, Cc1ccccc1Cn1nnc2sc3c(c2c1=O)CCCC3 15.8 µM, Cc1cc(NS(=O)(=O)c2ccccc2)cc(Cl)c1O 11.2 µM, Oc1ccc(NCc2cccc(OCc3ccccc3)c2)cc1 15.8 µM, Cc1ccccc1Nc1nc2ccccc2s1 14.1 µM, O=S(=O)(NCCCc1ccccc1)c1ccc(F)c(F)c1 17.8 µM, Cc1cc(C(=O)OCC(=O)N2C(C)CCCC2C)c(C)o1 (centres undefined) 14.1 µM

From PubChem BioAssay AID489008 (National Center for Advancing Translational Sciences (NCATS), 2010)
